According to PubChem BioAssay AID602144 (Vanderbilt Specialized Chemistry Center, 2011):
Active and inactive are the calls of the source. Cut-off read from the data, not from the text of the source: active = remaining activity below about 50%; inactive = the rest.

Target: Phospholipase D1 (Homo sapiens) (UniProt Q13393)
Assay: PLD1 inhibitors in cells, Calu-1 cells, single concentration (AID 602144);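 note: tested at 200 nM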
Details: cellular PLD1 activity, stronger effect = lower value

Sequence of Phospholipase D1 (Homo sapiens) (Q13393 whole entry, looked up): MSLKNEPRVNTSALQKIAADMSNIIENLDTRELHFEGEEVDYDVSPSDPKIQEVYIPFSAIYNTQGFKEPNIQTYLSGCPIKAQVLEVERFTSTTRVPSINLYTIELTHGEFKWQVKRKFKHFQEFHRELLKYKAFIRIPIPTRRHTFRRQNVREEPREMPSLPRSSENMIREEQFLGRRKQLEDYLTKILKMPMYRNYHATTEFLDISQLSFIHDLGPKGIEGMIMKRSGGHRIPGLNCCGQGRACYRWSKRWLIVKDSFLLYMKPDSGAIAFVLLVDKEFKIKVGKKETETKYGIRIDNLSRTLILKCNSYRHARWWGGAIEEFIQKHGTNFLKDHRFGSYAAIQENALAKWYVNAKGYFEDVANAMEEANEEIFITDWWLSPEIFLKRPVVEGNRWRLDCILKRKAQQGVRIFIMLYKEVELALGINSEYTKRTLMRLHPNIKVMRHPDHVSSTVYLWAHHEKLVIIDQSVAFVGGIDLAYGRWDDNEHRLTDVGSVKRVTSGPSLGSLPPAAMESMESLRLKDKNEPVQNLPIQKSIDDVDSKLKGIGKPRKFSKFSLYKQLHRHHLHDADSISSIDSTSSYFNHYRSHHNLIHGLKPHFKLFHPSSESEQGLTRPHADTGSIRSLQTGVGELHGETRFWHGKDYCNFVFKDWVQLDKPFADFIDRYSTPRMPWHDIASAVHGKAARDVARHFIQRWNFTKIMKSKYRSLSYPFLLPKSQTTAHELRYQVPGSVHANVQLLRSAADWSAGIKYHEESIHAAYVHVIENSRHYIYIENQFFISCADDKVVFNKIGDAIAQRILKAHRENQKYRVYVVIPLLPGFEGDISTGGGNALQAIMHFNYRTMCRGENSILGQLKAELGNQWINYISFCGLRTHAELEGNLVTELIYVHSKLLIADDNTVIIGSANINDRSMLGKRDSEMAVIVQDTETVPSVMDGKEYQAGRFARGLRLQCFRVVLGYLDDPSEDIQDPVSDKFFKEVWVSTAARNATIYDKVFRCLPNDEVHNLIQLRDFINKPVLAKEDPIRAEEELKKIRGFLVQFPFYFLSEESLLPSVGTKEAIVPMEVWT
Sequence of Phospholipase D1 (Homo sapiens) (Q13393 whole entry, looked up): as above

SMILES	remaining activity
O=C(NCCN1CCC2(CC1)C(=O)NCN2c1ccccc1)c1cc(=O)c2cc(Br)ccc2o1	110% (inactive)
O=C(N[C@@H](Cc1ccccc1)CN1CCC2(CC1)C(=O)NCN2c1ccccc1)c1ccc(F)c(F)c1	75.5% (inactive)
O=C(NCCN1CCC2(CC1)C(=O)NCN2c1ccc(F)c(F)c1)c1ccc(F)cc1	101% (inactive)
C[C@@H](CN1CCC2(CC1)C(=O)NCN2c1ccccc1)NC(=O)c1ccc2ccccc2c1	4.56% (active)
C[C@@H](CN1CCC2(CC1)C(=O)NCN2c1ccccc1)NC(=O)c1ccc(F)c(F)c1	34.3% (active)
O=C(c1cnc2ccccc2c1)N1CCCC1CN1CCC(n2c(=O)[nH]c3ccccc32)CC1 (stereo not given)	122% (inactive)
O=C1c2ccccc2C(=O)N1CCN1CCC2(CC1)C(=O)NCN2c1ccccc1	102% (inactive)
O=C(CCN1CCC2(CC1)C(=O)NCN2c1ccccc1)Nc1ccc(Cl)cc1	122% (inactive)
O=C(C1C[C@H]1c1ccccc1)N1CC(N2CCC(n3c(=O)[nH]c4ccccc43)CC2)C1 (stereo not given in full)	125% (inactive)
COc1cccc(C(=O)NCCN2CCC3(CC2)C(=O)NCN3c2ccccc2)n1	137% (inactive)
O=C(NCCN1CCC2(CC1)C(=O)NCN2c1ccc(Cl)cc1)c1cc2ccccc2[nH]1	61.5% (inactive)
O=C(NCCN1CCC2(CC1)C(=O)NCN2c1ccccc1)c1cnc2ccccc2n1	96.5% (inactive)
O=C(NCCN1CCC2(CC1)C(=O)NCN2c1ccc(Cl)cc1)c1cnc2ccccc2c1	94.2% (inactive)
C[C@@H](CN1CCC2(CC1)C(=O)NCN2c1ccc(F)c(F)c1)NC(=O)c1cc2ccccc2[nH]1	0% (active)
O=C(NCCN1CCC2(CC1)C(=O)NCN2c1ccccc1)c1cc(Br)c(Br)o1	66.9% (inactive)
O=C(CN1CCC2(CC1)C(=O)NCN2c1ccccc1)c1ccccc1	102% (inactive)
O=C(C1CC1c1ccccc1)N1CC(N2CCC3(CC2)C(=O)NCN3c2ccccc2)C1 (stereo not given)	94.4% (inactive)
O=C(CCN1CCC2(CC1)C(=O)NCN2c1ccccc1)Nc1cnc2ccccc2c1	123% (inactive)

SMILES	remaining activity
CC(C)[C@@H](CN1CCC2(CC1)C(=O)NCN2c1ccccc1)NC(=O)c1ccc(F)cc1	41.3% (active)
O=C(NCCN1CCC2(CC1)C(=O)NCN2c1cccc(F)c1)c1c(F)cccc1F	80.5% (inactive)
O=C(NCCN1CCC2(CC1)C(=O)NCN2c1ccc(Br)cc1)c1ccc(F)cc1	78.5% (inactive)
O=C(NCCN1CCC2(CC1)C(=O)NCN2c1cccc(F)c1)C12CC3CC(CC(C3)C1)C2	98.7% (inactive)
O=C(NCCN1CCC2(CC1)C(=O)NCN2c1cccc(F)c1)c1cccc(F)c1	100% (inactive)
C[C@H](N)CN1CCC2(CC1)C(=O)NCN2c1ccccc1 (tested in a mixture with another compound)	96.4% (inactive)
C[C@@H](CN1CCC2(CC1)C(=O)NCN2c1ccc(F)c(F)c1)NC(=O)c1ccc2ccccc2c1	25.7% (active)
O=C(c1c(F)cccc1F)N(CCN1CCC2(CC1)C(=O)NCN2c1cccc(F)c1)C(=O)c1c(F)cccc1F	97.9% (inactive)
O=C(NCCN1CCC2(CC1)C(=O)NCN2c1ccc(Cl)cc1)c1ccc2ccccc2c1	103% (inactive)
O=C(NCCN1CCC2(CC1)C(=O)N(Cc1ccccc1)c1ccccc12)c1ccc2ccccc2c1	98.9% (inactive)
Cc1cccc(C(=O)NCCN2CCC3(CC2)C(=O)NCN3c2ccccc2)n1	123% (inactive)
CC(C)(C)C(=O)NCCN1CCC2(CC1)C(=O)NCN2c1cccc(F)c1	71.8% (inactive)
O=C(NCCN1CCC2(CC1)C(=O)NCN2c1ccc(Br)cc1)c1ccc2ccccc2c1	92.7% (inactive)
O=C(c1cnc2ccccc2c1)N1CC(N2CCC3(CC2)C(=O)NCN3c2ccccc2)C1	106% (inactive)
O=C(NCCN1CCC2(CC1)C(=O)NCN2c1cccc(F)c1)C(c1ccccc1)c1ccccc1	94.7% (inactive)
O=C(NCCN1CCC2(CC1)C(=O)NCN2c1ccc(F)c(F)c1)c1cnc2ccccc2c1	91.3% (inactive)
CC(C)[C@@H](CN1CCC2(CC1)C(=O)NCN2c1ccccc1)NC(=O)c1ccc(Cl)cc1	18% (active)
